Experimental data from PubChem BioAssay AID1850 (Southern Research Specialized Biocontainment Screening …, 2009).
Among all 310,000 compounds or so, about 1,000 (0.32%) were called active. Not all results are given here. Entries with a potency or affinity are not part of this list. Unmarked numbers belong to inactive results. The rule behind the calls is not given here.

Experiment: PhoP regulon inhibitors, Salmonella typhi PhoP promoter GFP reporter, confirmatory (AID 1850);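 note: 0% = induced wells with vehicle and 100% = uninduced wells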
Conditions: fluorescence, 4 h, at 50 µM, hits give high values

Compound | inhibition [%]
CC(/C=C/c1ccc2c(c1)OCO2)=N/NC(=O)COc1ccc(C)cc1 | -7.1
CS(=O)(=O)c1ccc(Cl)c(NC(=O)COC(=O)/C=C/c2cnc3ccccc3n2)c1 | 5.47
O=C(Nc1nc(-c2ccccn2)cs1)c1ccco1 | 2.93
Cc1csc(NC(=O)c2ccc(Br)s2)n1 | 11.7
O=C(Nc1nc(-c2ccccn2)cs1)c1ncc(Cl)c(Cl)c1Cl | -0.4
O=C(Nc1nc(-c2cccs2)cs1)c1ccc(Cl)s1 | -14
COC(=O)C(Cc1ccccc1)N1CCS(=O)(=O)CC1 (stereo not drawn) | 9.2
CCCCOc1ccc(/C(O)=C2/C(=O)C(=O)N(CCN(C)C)C2c2ccc(O)c(OC)c2)cc1 (stereo not drawn) | -11.8
O=C(Nc1ccccn1)c1ccc2c(c1)S(=O)(=O)c1ccccc1C2=O | -0.07
COc1ccccc1CNc1cc(C)ccc1C | 4.32
COc1ccc(CCN(Cc2nc3ccccc3c(=O)[nH]2)C(=O)C2CC2)cc1 | -4.16
Cc1ccc(C(=O)N/C(=C/c2ccc(-c3ccc([N+](=O)[O-])cc3)o2)C(=O)NCCCN(C)C)cc1 | -1.29
CN(C)CCCNC(=O)/C(=C/c1ccc(-c2ccc([N+](=O)[O-])cc2)o1)NC(=O)c1ccccc1 | 8.87
Cc1ccc(C(=O)N/C(=C\c2ccc(-c3ccccc3[N+](=O)[O-])o2)C(=O)NCCCN(C)C)cc1 | -1.46
CN(C)CCCNC(=O)/C(=C\c1ccc(-c2ccc(Br)cc2)o1)NC(=O)c1ccccc1 | 22.2
Cc1ccc(C(=O)N/C(=C\c2ccc(-c3cccc([N+](=O)[O-])c3)o2)C(=O)NCCCN(C)C)cc1 | 16.2
CN(C)CCNC(=O)/C(=C/c1ccc(-c2cccc(Cl)c2)o1)NC(=O)c1ccccc1 | 20.4
Cn1c(=O)oc2cc(S(=O)(=O)NCc3ccccn3)ccc21 | 0.2
Cc1cc(C)cc(NC(=S)/N=C(\N)Nc2nc(C)c3ccccc3n2)c1 | -5.71
Cc1ccc(COC(=O)c2ccc3ccccc3n2)cc1 | -0.98
O=C(Cc1ccc(F)cc1)c1ccc(O)cc1O | -11.9
COc1ccc(CC(=O)c2ccc(O)cc2O)cc1 | -0.72
C=CCOCCN1C(=O)C2C(c3ccccc3)C=CC(c3ccccc3)C2C1=O (stereo not drawn) | 5.25
CCc1nnc(NC(=O)[C@@H]2CCCN2S(=O)(=O)c2ccc3c(c2)OCCO3)s1 | -7.63
CN1CCN(CCCN2c3ccccc3Sc3ccc(C(F)(F)F)cc32)CC1 | 5.34

Compound | inhibition [%]
CN1CCCCC1CCN1c2ccccc2Sc2ccc(S(C)=O)cc21 (stereo not drawn) | 0.68
CN1CCCC(CN2c3ccccc3Sc3ccccc32)C1 (stereo not drawn) | -0.92
CN1CCN(CCC(=O)N2c3ccccc3Sc3ccc(Cl)cc32)CC1 | -0.99
OCCN1CCN(CCCN2c3ccccc3Sc3ccc(Cl)cc32)CC1 | 4.15
CN1CCN(CCCN2c3ccccc3Sc3ccc(S(=O)(=O)N(C)C)cc32)CC1 | 0.8
O=C(Nc1cccc(-n2cccn2)c1)C1CCCN(Cc2cccc(F)c2F)C1 (stereo not drawn) | -4.31
N/C(=N\OC(=O)c1ccc(Br)cc1)c1ccncc1 | 5.21
COc1ccc(OC)c(S(=O)(=O)N2CCC(C(=O)NCc3ccc4c(c3)OCO4)CC2)c1 | -8.79
Cc1ccc2cc(CCNC(=O)c3cccs3)c(=O)[nH]c2c1C | 3.08
CCOc1ccc(S(=O)(=O)N2CCN(C(=O)c3ccc(-n4cncn4)c([N+](=O)[O-])c3)CC2)cc1 | -1.56
COc1ccc(N2CCN(C(c3cccs3)C(C)NS(C)(=O)=O)CC2)cc1 (stereo not drawn) | -6.29
COc1ccc(Cc2c(C)nc(N)nc2Cl)cc1 | -7.38
Cc1nc(N)nc(Cl)c1Cc1ccc(Cl)cc1 | -7.07
CCCCN(C)CCNC(=O)c1cc2cc3ccc(OC)cc3nc2o1 | 7.2
CCN(CC(=O)Nc1ccccc1C(F)(F)F)C(=O)CN1C(=O)NC2(CCCCC2)C1=O | -5.21
Nc1nc(SCC(=O)Nc2ccccc2Sc2ccccc2)n[nH]1 | -1.42
COc1ccccc1NC(=O)CCn1cccc1 | -6.32
C/C(=N\Nc1ccc2nncn2n1)c1cccs1 | 4.31
C/C(=N\Nc1ccc2nncn2n1)c1ccco1 | 2.03
O=C(Nc1csc(Cc2c(Cl)cccc2Cl)n1)NN1CCOCC1 | -0.65
CN1CCN(CCCNC(=O)Nc2ccc([N+](=O)[O-])cc2)CC1 | 1.78
O=C(NCCCN1CCCC1)Nc1ccc(F)cc1 | 2.17
COCC(=O)NNC(=O)Cc1ccc(Cl)cc1 | -2.72
CC(C)Oc1ccc(Cc2cnc(=S)[nH]c2N)cc1 | 7.33
CC(C)COc1ccc(Cc2cnc(N)nc2N)cc1 | 15.8

Compound | inhibition [%]
CCSc1ccccc1C(=O)N=C1NC(=O)CC2C(=O)NCCN12 (stereo not drawn) | 1.96
O=C(COc1ccc(C(=S)N2CCOCC2)cc1)Nc1ccccc1C(F)(F)F | -0.77
O=C(NCCCNC(=O)c1ccc(-c2cc(Cl)ccc2Cl)o1)c1cnccn1 | 9.68
COc1cccc(C(=O)NC2=NCCS2)c1OC | 2.77
CCOC(=O)Nc1c2ccccc2nc2ccccc12 | -6.02
O=C(O)c1ccc(Nc2c3ccccc3nc3ccccc23)cc1 | 4.42
CC(=O)C1=C(C)NC(=O)NC1c1ccccc1OCC(=O)NCCc1ccccc1 (stereo not drawn) | 2.94
Cc1nc2ccc(Br)cn2c1C(=O)N/N=C\c1ccccc1[N+](=O)[O-] | -1.1
O=C(COc1ccc(Cl)cc1Cl)N1CCCCCC1 | 3.1
O=C(Nc1ccc(Cl)c(Cl)c1)Nc1nccs1 | 0.93
CC(=O)Nc1sc(N/N=C\c2cccc(Cl)c2)nc1-c1cccs1 | -2.74
Fc1cccc(/C=N/Nc2ccccn2)c1 | -0.26
Cc1csc(N/N=C\c2cccnc2)n1 | -7.97
Clc1cccc(Cl)c1/C=N\Nc1nccs1 | -7.79
O=C(Nc1ccc(Cl)cc1)Nc1nccs1 | -2.29
C(=N\c1nccs1)/c1cccnc1 | 10.7
FC(F)(F)c1ccc(N/N=C/c2cccnc2)nc1 | -6.21
Cc1[nH]nc2c1C(c1ccccc1F)NC2=O (stereo not drawn) | 8.34
COc1cccc(NC(=O)N(CCN(C)C)C(C)c2cccnc2)c1 (stereo not drawn) | 1.53
Cc1ccc(NC(=O)CCn2cnc3ccccc3c2=O)cc1Cl | 5.48
CCOc1ccc(NS(=O)(=O)c2ccc(C(=O)NCC(c3ccc(OC)cc3)N3CCCC3)cc2)cc1 (stereo not drawn) | 4.44
Cc1cccnc1Sc1c([N+](=O)[O-])ncn1C | -0.07
O=C(Nc1cccnc1)C1CCC(CNS(=O)(=O)c2cccc3nsnc23)CC1 (stereo not drawn) | 8.22
CC(=O)c1cc(F)ccc1OCC(=O)N1CCCc2ccccc21 | 5.07
CN1CCN(c2ccccc2NC(=O)c2ccc(N3CCCC3)c([N+](=O)[O-])c2)CC1 | 20.3

Compound | inhibition [%]
O=S(=O)(Cc1ccccc1Cl)NCCc1ccccc1 | 0.01
Cc1cc(NC(=O)c2ccccc2)cc(NC(=O)c2ccccc2)c1C | 2.54
Cc1sc(NC(=O)c2ccccc2)c(C(=O)c2ccccc2)c1C | -8.66
CCOC(=O)c1sc(NC(=O)c2ccccc2)cc1C | 3.11
Cc1nc(NC(=O)c2ccccc2)sc1C | -2.8
O=C(CSc1cc([N+](=O)[O-])cc(S(=O)(=O)Cc2ccccc2)c1)NC1CC1 | -3.36
Cc1cccn2c(CNCC3OCCc4ccccc43)c(C(=O)N3CCCCC3)nc12 (stereo not drawn) | 2.24
COc1ccc(C(=O)NCCc2cc3ccc(C)c(C)c3[nH]c2=O)cc1OC | -4.33
O=C1OCC(CO)(CO)N=C1NNc1cc(Cl)ccc1Cl | 6.11
O=C1OCC(CO)(CO)N=C1NNc1ccccc1Cl | 8.82
Cc1cc(C)c(NC(=O)C2CCCN2CCO)c(C)c1 (stereo not drawn) | 6.37
Cc1ccc(C)c(NC2=NC3(CCCCC3)N=C(N)N2)c1 | -8.53
NC1=NC2(CCCC2)N=C(Nc2ccccc2)N1 | 0.23
Cc1ccc(NC2=NC3(CCCCC3)N=C(N)N2)c(C)c1 | 8.94
Cc1ccccc1NC1=NC2(CCCC2)N=C(N)N1 | -0.71
Cc1cc(C)cc(NC2=NC3(CCCCC3)N=C(N)N2)c1 | 18
COc1ccc(OC)c(NC2=NC3(CCCC3)N=C(N)N2)c1 | -3.8
COc1ccc(OC)c(NC2=NC3(CCCCC3)N=C(N)N2)c1 | -2.55
Cc1cccc(NC2=NC3(CCCCC3)N=C(N)N2)c1C | 1.1
COc1ccc(S(=O)(=O)N2CCCc3ccccc32)cc1[N+](=O)[O-] | 1.36
Clc1ccc(-c2c[n+]3c(n2-c2ccccc2)SCC3)cc1 | 22.2
CCc1cc2cc(C)ccc2nc1SCC(=O)Nc1cc(C)on1 | -6.66
COc1cccc(CNC(=O)CC(NC(=O)c2ccccc2)c2ccccc2)c1 (stereo not drawn) | -2.43
